Hits are enriched below; roughly 1.5% of the tested compounds scored in any of these assays.
sEH activator = activators of human soluble epoxide hydrolase; P34913; purified human sEH enzymatic activity, activator screen; activation, % at 2 µM; 91,000 tested, 0.04% active; AID 717; in the data active = activation above about 37%
sEH inh = inhibitors of human soluble epoxide hydrolase; recombinant human sEH enzymatic activity assay; inhibition, % at 2 µM; 91,000 tested, 0.34% active; AID 707; in the data active = inhibition above about 80%
BAP1 block = human BAP1 deubiquitinase inhibition. Q92560. recombinant BAP1, Ub-AMC hydrolysis fluorescence kinetic; hits give low values. calls only at 20 µM. 72,000 tested, 0.48% active;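 active = activity remaining at or below 50% of control, provided the compound also passes the data quality filters; inactive = the rest, including low values that fail the filters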
PLAP act = activators of human placental alkaline phosphatase. P05187. purified PLAP enzyme, luminescent substrate read-out; hits give high values. activation fold at 20 µM. 96,000 tested, 1.2% active; in the data active = activation fold above about 2
Target sequence (P05187 whole entry, looked up): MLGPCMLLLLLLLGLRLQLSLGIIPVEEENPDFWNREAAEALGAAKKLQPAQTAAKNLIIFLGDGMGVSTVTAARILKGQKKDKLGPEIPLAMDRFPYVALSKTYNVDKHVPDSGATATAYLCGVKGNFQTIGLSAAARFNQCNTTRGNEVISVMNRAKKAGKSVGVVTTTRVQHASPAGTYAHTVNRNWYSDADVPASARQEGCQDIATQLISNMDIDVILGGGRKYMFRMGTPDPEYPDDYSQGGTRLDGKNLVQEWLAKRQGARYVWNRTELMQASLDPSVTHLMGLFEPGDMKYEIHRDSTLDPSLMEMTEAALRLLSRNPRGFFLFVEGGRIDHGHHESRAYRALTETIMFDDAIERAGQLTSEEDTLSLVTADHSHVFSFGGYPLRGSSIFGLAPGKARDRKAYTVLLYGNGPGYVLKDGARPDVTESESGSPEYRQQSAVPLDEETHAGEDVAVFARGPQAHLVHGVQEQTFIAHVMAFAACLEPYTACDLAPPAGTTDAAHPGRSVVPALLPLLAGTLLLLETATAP
Of the large screens only hits and unclear results are named; the others gave an inactive call.

Cc1onc(-c2ccccc2Cl)c1C(=O)Nc1ccc(Oc2ccccc2)cc1	none (no result: sEH activator, sEH inh, PLAP act)
CCc1ccc2[nH]c(=O)c(CN(Cc3ccco3)S(=O)(=O)c3ccc4c(c3)OCCO4)cc2c1	sEH activator 39 (not shown: BAP1 block)
Nc1c(S(=O)(=O)O)cc(Nc2ccc(Nc3nc(Cl)nc(Nc4ccc(S(=O)(=O)O)cc4)n3)c(S(=O)(=O)O)c2)c2c1C(=O)c1ccccc1C2=O	BAP1 block active (no result: sEH activator, sEH inh, PLAP act)
N#C/C(=C\c1cn[nH]c1-c1ccc(Cl)cc1)C(=O)NCc1ccccc1	PLAP act 2.1 (no result: BAP1 block)
O=C(c1ccc([N+](=O)[O-])cc1)N1CCN(c2ccc([N+](=O)[O-])cc2)CC1	none (no result: sEH activator, sEH inh, PLAP act)
CCOCCCNC(=O)C1CCC(CNS(=O)(=O)c2cccc3nsnc23)CC1 (stereo unspecified)	none (no result: sEH activator, sEH inh, PLAP act)
COCCn1nnnc1C(c1cc2cc(C)ccc2[nH]c1=O)N1CCCCCC1 (stereo unspecified)	none
COC(=O)c1ccc(/C=C/C(=O)c2ccc(OC)c(OC)c2)cc1	none (no result: BAP1 block)
CCOC(=O)C1=C(C)N=c2s/c(=C\c3cccn3C)c(=O)n2C1c1cccc(OC)c1OC (stereo unspecified)	none
Cc1cc(-n2c(C)ccc2-c2ccccc2)ccc1F	none (no result: sEH activator, sEH inh, PLAP act)
CC(C)CC(/C(O)=C(\C#N)c1nc2ccccc2[nH]1)N1C(=O)c2ccccc2C1=O (stereo unspecified)	PLAP act 2.1
CCC(NCc1c(O)ccc2c3c(c(=O)oc12)CCC3)C(=O)O (stereo unspecified)	none (no result: sEH activator, sEH inh, PLAP act)
Nc1ccc(C=Cc2nc3ccc(N)cc3[nH]2)cc1	none (no result: sEH activator, sEH inh, PLAP act)
O=C(Nc1ccc(Cl)c(Cl)c1)N1CCSCC1	sEH inh 82 (no result: BAP1 block, PLAP act)
c1ccc(SN=C(c2ccccc2)c2ccccc2)cc1	none (no result: sEH activator, sEH inh, PLAP act)
Cc1cccn2c(=O)c3cc(C(=O)N4c5ccccc5CC4C)n(C)c3nc12 (stereo unspecified)	none
Cc1cc(C)nc(Nc2ncc(O)n2-c2ccc(C)c(C)c2)n1	PLAP act 2.6
Cc1oc(-c2ccccc2F)nc1CN1CCC(C(=O)NC2CCCc3ccccc32)CC1 (stereo unspecified)	PLAP act 2 (no result: sEH activator, sEH inh, BAP1 block)
CCn1c(SCC(=O)Nc2nc(-c3ccccc3)cs2)nnc1-c1ccccc1	PLAP act 2
N#Cc1c(NC(=O)c2ccc(Cl)c(S(=O)(=O)N3CCOCC3)c2)sc2c1CCCC2	none (no result: sEH activator, sEH inh, PLAP act)
CCN(CC(=O)NCCc1ccc(S(N)(=O)=O)cc1)Cc1nc2ccccc2c(=O)[nH]1	none (no result: PLAP act)
COc1ccc(-n2c(SCC(=O)NNC(=O)c3ccccc3C)nnc2-c2ccncc2)cc1	PLAP act 2.1 (no result: BAP1 block)
Cc1cc(Br)ccc1NC(=O)CNC(=O)CN(C)Cc1nc2ccccc2c(=O)[nH]1	none (no result: PLAP act)
O=C(CSc1nc2ccc(NC(=O)CSc3nnnn3Cc3ccccc3)cc2s1)Nc1ccccc1	none (no result: BAP1 block, PLAP act)
O=C(Nc1sc2c(c1C(=O)Nc1ccccc1)CCCCC2)c1cccnc1	none (no result: sEH activator, sEH inh, PLAP act)
CCOc1ccc2c(c1)n(CO)c(=S)n2CO	PLAP act 2.3
Cc1ccc(N=Nc2c(=O)[nH]n3c(=O)cc(C)[nH]c23)cc1	PLAP act 2.1 (no result: BAP1 block)
O=C(N/N=C\c1ccccn1)C1COc2cc3ccccc3cc2O1 (stereo unspecified)	PLAP act 2 (no result: BAP1 block)
O=S(=O)(c1ccc2nc(COc3ccccc3)[nH]c2c1)N1CCOCC1	PLAP act 2 (no result: sEH activator, sEH inh)
O=C(Nc1ccc(N2CCOCC2)cc1)Nc1ccc(Cl)c(Cl)c1	sEH inh 82 (no result: BAP1 block)
CCC(C)C(NC(=O)c1ccccc1NC(=O)c1ccc(OC)cc1)C(=O)NCc1ccco1 (stereo unspecified)	PLAP act 2.1
CCN(CC)CCCN1CC(O)=C(c2nc3ccccc3s2)C1=N	PLAP act 2.2 (no result: BAP1 block)
O=S(=O)(c1ccc2nc(Cc3ccccc3)[nH]c2c1)N1CCOCC1	PLAP act 2.2
CC1CCN(C(=O)C2CCN(CCCc3ccccc3)CC2)CC1	PLAP act 2.2 (no result: sEH activator, sEH inh)
COc1ccc(-c2[nH]ncc2/C=C(\C#N)C(=O)NC2CC2)cc1	PLAP act 2.6 (no result: BAP1 block)
Oc1ccc(Br)cc1C=Nc1ccc(Br)cc1	none (no result: sEH activator, sEH inh, PLAP act)
CCOC(=O)C1=C(C)NC(=S)NC1c1c(OC)ccc2ccc(OC)cc12 (stereo unspecified)	none (no result: sEH activator, sEH inh, PLAP act)
COc1ccc(OC)c(N2CC(O)=C(c3nc4ccccc4s3)C2=N)c1	PLAP act 2 (no result: BAP1 block)
Cc1ccc(-c2nn(-c3ccccc3)c3[nH]c(=O)c(CNCCN(C)C)cc23)cc1	PLAP act 2.7 (no result: sEH activator, sEH inh)
Cc1ccc(C(C)C)c(OCC(=O)Nc2ccc3c(c2)nc(CN2CCCC2)n3C)c1	PLAP act 2 (no result: BAP1 block)
CCOC(=O)c1cc(-c2ccccc2OC)no1	none (no result: sEH activator, sEH inh, PLAP act)
O=C(CN1C(=O)c2ccc([N+](=O)[O-])cc2C1=O)Nc1ccc(O)cc1C(=O)O	none (no result: sEH activator, sEH inh, PLAP act)
COc1ccc(-n2c(N)c(C(=O)NCC3CCCO3)c3nc4ccccc4nc32)c(OC)c1 (stereo unspecified)	PLAP act 2 (not shown: BAP1 block)
CCn1c(CSc2nc3ccccc3[nH]2)n[nH]c1=S	PLAP act 2.2
Cc1cc(C)nc(Nc2ncc(O)n2-c2ccc(C)c(Cl)c2)n1	none
CC(C)OC(=O)C(C)OC(=O)c1ccc([N+](=O)[O-])cc1Cl (stereo unspecified)	none (no result: sEH activator, sEH inh, PLAP act)
CCCc1sc(N2CCN(C(=O)c3ccccc3)CC2)nc1-c1ccccc1	none (no result: sEH activator, sEH inh, PLAP act)
O=C(NCc1ccc2c(c1)OCO2)C1CCC(CNS(=O)(=O)c2cccc3nsnc23)CC1 (stereo unspecified)	sEH inh 94 (no result: BAP1 block)
Cc1ccc(OCC(=O)NNC(=O)C2CCN(c3nccc(C)n3)CC2)cc1	PLAP act 2.5 (no result: BAP1 block)
CCCCCCCCCCCCCCCCOCC(COCC(F)(F)F)OP(=O)(O)OCO (stereo unspecified)	BAP1 block active (no result: sEH activator, sEH inh, PLAP act)
Cc1ccc(N=Nc2c(N)[nH]n3c(=O)cc(-c4ccccc4)nc23)cc1	none (no result: BAP1 block)
COc1ccc(N2CCN(Cc3cc(=O)oc4c3ccc3ccccc34)CC2)cc1	BAP1 block active (no result: sEH activator, sEH inh)
CC(C)n1c(N2CCN(CC(=O)NCc3cccs3)CC2)nc2ccccc21	PLAP act 2
CC(C)CN1C(=O)c2ccc(C(=O)NCc3ccc4c(c3)OCO4)cc2C1=O	sEH inh 81 (no result: BAP1 block)
CCOC(=O)Nc1ccc2c(c1)N(C(=O)OC)c1ccccc1CC2	sEH activator 41
Cc1ccc(C23CC4CC(CC(C4)C2)C3)cc1NC(=O)c1ccccc1	none (no result: sEH activator, sEH inh, PLAP act)
Nc1nc(SCc2nc3scc(-c4cccs4)c3c(=O)[nH]2)n[nH]1	PLAP act 2.5
CC(C)n1c(N2CCN(C(=O)c3cccs3)CC2)nc2ccccc21	none
COc1ccc(C(=O)NNC(=O)CSc2nnc(COc3ccccc3)n2C)cc1	PLAP act 2 (no result: BAP1 block)
CC1CCc2sc(NC(=O)c3cc(Cl)ccc3[N+](=O)[O-])c(C#N)c2C1 (stereo unspecified)	none (no result: sEH activator, sEH inh, PLAP act)
COc1ccc(CNC(=O)C(NS(=O)(=O)c2ccc3c(c2)CCCN3C(C)=O)C(C)C)cc1 (stereo unspecified)	none (no result: sEH activator, sEH inh)
CC(C)(C)c1cnnn1-c1ccc(NC(=O)c2ccc3c(c2)OCO3)cc1	sEH inh 93
COc1cc(C2NC(C(=O)O)CS2)ccc1OCc1ccccc1C#N (stereo unspecified)	PLAP act 2.1 (no result: sEH activator, sEH inh)
COc1cccc(-c2csc(N3CCN(C(=O)NC45CC6CC(CC(C6)C4)C5)CC3)n2)c1	sEH inh 82 (no result: BAP1 block, PLAP act)
COc1ccc(CNC(=O)C2CCC(CNS(=O)(=O)c3cccc4nsnc34)CC2)cc1 (stereo unspecified)	sEH inh 95 (no result: BAP1 block)
Cc1ccc(Oc2cc(C)nc(-c3ccccc3O)n2)cc1	none (no result: sEH activator, sEH inh)
Cc1occc1-c1nnc(SCC(=O)c2ccc(F)cc2)n1Cc1ccco1	none
CCOc1cccc2cc(C(=O)NC(C)=O)c(=Nc3ccc(F)cc3)oc12	none (no result: sEH activator, sEH inh, PLAP act)
